Data on seven compounds can be found in PubChem BioAssay (EPA / NIEHS).

The source made the active and inactive calls. How the source made its calls: active means hit-call score of the fitted dose curve at least 0.9, where 1 is the maximum; inactive means score below 0.9.

Assay [1] can be described thus: APR_HepG2_CellLoss_72hr: Apredica 72-hour HepG2 Assay for Cell Loss (AID 2282915). To be noted: high-content imaging. In outline:
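HepG2 cells exposed 72 h to compound at 0.39–200 uM (10 concentrations, duplicate) in 0.5% DMSO. Fixed with 3.7% formaldehyde and Hoechst 33342-stained. Imaged at 20x; nuclear count gives cell number, fitted bidirectionally versus DMSO.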

Assay [2] can be described thus: APR_HepG2_P-H2AX_72hr: Apredica 72-hour HepG2 Assay for H2AX Phosphorylation (AID 2282916).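 Further: phospho-histone H2A.x immunostain intensity per cell marking DNA damage.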 The conditions noted are these: imaging, actives raise or lower the signal. In outline:
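HepG2; cpd 0.39–200 uM ×10 conc, duplicates; 0.5% DMSO; 72 hr. Fix 3.7% formaldehyde 30 min RT, 0.5% Triton X-100 10 min. Anti-phospho-H2A.x 1:200 + Hoechst 2 ug/mL, 60 min RT; ArrayScan imaging.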

Assay [3] is described as follows: APR_HepG2_MitoMembPot_72hr: Apredica 72-hour HepG2 Assay for Mitochondrial Membrane Potential (AID 2282917). To be noted: imaging, actives raise or lower the signal. In outline:
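HepG2 cells dosed 72 hr with compound at 0.39–200 uM in duplicate, 0.5% v/v DMSO final. Mitochondria stained with 250 nM MitoTracker Red CMXRos for 30 min before formaldehyde fixation, imaged by high-content fluorescence; bidirectional fit versus DMSO.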

A short description of assay [4]: APR_HepG2_MitoticArrest_72hr: Apredica 72-hour HepG2 Assay for Mitotic Arrest (AID 2282918). The conditions noted are these: high-content imaging, actives raise or lower the signal. In outline:
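HepG2 cells treated 72 h at 0.39–200 uM, 0.5% DMSO final; formaldehyde-fixed, stained with Hoechst 33342 and phospho-histone H3 antibody, imaged by high-content fluorescence; bidirectional fit versus DMSO.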

The nature of assay [5]: APR_HepG2_MicrotubuleCSK_72hr: Apredica 72-hour HepG2 Assay for Microtubule CSK Stabilty (AID 2282919). The conditions noted are these: HepG2 microtubule cytoskeleton, high-content imaging, actives raise or lower the signal. The essentials: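 HepG2 cells were exposed 72 hr to compound at 0.39–200 uM in duplicate (0.5% DMSO final), then fixed and permeabilized. Alpha-tubulin immunofluorescence was imaged by high-content microscopy, with bidirectional fitting against DMSO and taxol as positive control.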

A short description of assay [6]: APR_HepG2_P-H2AX_24hr: Apredica 24-hour HepG2 Assay for H2AX Phosphorylation (AID 2282920). To be noted: high-content imaging, actives raise or lower the signal. The essentials: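 HepG2 cells dosed 24 h at 0.39–200 uM (10 points, duplicate, 0.5% DMSO final). Formaldehyde-fixed and permeabilized, then immunostained for phospho-H2A.x with Hoechst. Fluorescence quantified by high-content imaging, fitted bidirectionally versus DMSO.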

The nature of assay [7]: APR_HepG2_StressKinase_72hr: Apredica 72-hour HepG2 Assay for Stress Kinase (AID 2282921). To be noted: HepG2 stress kinase (phospho-c-Jun) imaging, actives raise or lower the signal. In outline: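 Dose 0.39–200 uM (10 pts, duplicate), 0.5% DMSO; 72 h; fix 3.7% formaldehyde 30 min RT; Triton permeabilize; anti-phospho-c-Jun/Cy3 + Hoechst 60 min RT; image 20x; fit gain/loss vs DMSO.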

Assay [8] is described as follows: APR_HepG2_StressKinase_24hr: Apredica 24-hour HepG2 Assay for Stress Kinase (AID 2282922). To be noted: HepG2 stress kinase (phospho-c-Jun) imaging, actives raise or lower the signal. In outline: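 HepG2 cells exposed 24 h to 0.39–200 uM compound in duplicate (0.5% v/v DMSO final). Cells fixed in 3.7% formaldehyde, permeabilized and immunostained for phospho-c-Jun; read by high-content fluorescence imaging, fitted bidirectionally against DMSO.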

A short description of assay [9]: APR_HepG2_p53Act_72hr: Apredica 72-hour HepG2 Assay for p53 Activation (AID 2282923).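 Further: average cellular p53 protein immunofluorescence intensity in HepG2 cells.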 To be noted: high-content imaging, actives raise or lower the signal. In outline: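 10-pt conc. 0.39–200 uM, duplicate, 0.5% DMSO; 72 hr exposure; 3.7% formaldehyde fix, 0.5% Triton perm; sheep anti-p53/Cy5 + Hoechst; ArrayScan 20x, 6 images/well; gain/loss fit vs DMSO.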
Assay [10] in a line: APR_HepG2_MitoMass_72hr: Apredica 72-hour HepG2 Assay for Mitochondrial Mass (AID 2282924).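 Further: MitoTracker Red CMXRos stain intensity per cell imaged as mitochondrial mass.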 The conditions noted are these: high-content imaging, actives raise or lower the signal. In outline:
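HepG2 cells dosed 72 hr at 0.39–200 uM (0.5% DMSO), in duplicate. MitoTracker Red CMXRos 250 nM loaded 30 min before formaldehyde fixation; high-content fluorescence imaging, bidirectional fit versus DMSO.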

Assay [11] is described as follows: APR_HepG2_NuclearSize_72hr: Apredica 72-hour HepG2 Assay for Nuclear Size (AID 2282925). The conditions noted are these: high-content imaging, actives raise or lower the signal. In outline:
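HepG2 cells dosed 72 h at 0.39–200 uM (10 concentrations, duplicate) in 0.5% v/v DMSO final. Fixed, Hoechst 33342-stained nuclei imaged; nuclear diameter measured by automated image analysis. Bidirectional fit versus DMSO.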

The nature of assay [12]: ATG_CRE_CIS: Attagene CIS-FACTORIAL HepG2 Assay for human cAMP Responsive Element (CRE) binding protein 3 (AID 2282926). The conditions noted are these: HepG2 CRE cis-reporter, Attagene multiplexed mRNA; actives raise or lower the signal. The essentials:
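HepG2 cells transiently transfected with cis-element-driven multiple reporter transcription units; CRE reporter mRNA measured 24 h after dosing by RT-PCR, 6-FAM labelling, HpaI digestion and capillary electrophoresis. Bidirectional fit versus DMSO baseline.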

Assay [13] has as its target CCAAT/enhancer-binding protein beta (Homo sapiens) (UniProt P17676). Nature of the assay: ATG_C_EBP_CIS: Attagene CIS-FACTORIAL HepG2 Assay for human CCAAT/Enhancer Binding Protein (C/EBP) beta (AID 2282927). To be noted: HepG2 Attagene cis-factorial transcription factor reporter; actives raise or lower the signal. The essentials:
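HepG2 transiently transfected with multiplexed reporter units under cis-regulatory promoters reporting endogenous C/EBPb activity. After 24 h exposure, reporter mRNA assayed by RT-PCR, fluorescent labelling, HpaI digestion and capillary electrophoresis; bidirectional fitting versus DMSO.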

A short description of assay [14]: ATG_CMV_CIS: Attagene CIS-FACTORIAL HepG2 Assay for human CMV (Internal Marker) (AID 2282928).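 Further: endpoint acts as a background internal control marker rather than a target.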 The conditions noted are these: HepG2 CMV promoter reporter, transcription factor profiling; actives raise or lower the signal. The essentials: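 Cell system: HepG2, transiently transfected multiple reporter units under cis promoters. Exposure: 24 h. Detection: RT-PCR, FAM labeling, HpaI digestion, capillary electrophoresis. Analysis: bidirectional, DMSO baseline.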

In assay [15] the target is Aryl hydrocarbon receptor (Homo sapiens) (UniProt P35869). Nature of the assay: ATG_Ahr_CIS: Attagene CIS-FACTORIAL HepG2 Assay for human Aryl Hydrocarbon Receptor (Ahr) (AID 2282930). To be noted: HepG2 AhR cis-factorial reporter transcription; actives raise or lower the signal. In outline: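 HepG2 cells transiently transfected with cis-element-driven multiplexed reporter units; endogenous AhR activity read as reporter mRNA 24 h after dosing, via RT-PCR, 6-FAM labelling, HpaI digestion and capillary electrophoresis. Bidirectional fit relative to DMSO.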
Sequence of Aryl hydrocarbon receptor (Homo sapiens) (P35869 whole entry, looked up): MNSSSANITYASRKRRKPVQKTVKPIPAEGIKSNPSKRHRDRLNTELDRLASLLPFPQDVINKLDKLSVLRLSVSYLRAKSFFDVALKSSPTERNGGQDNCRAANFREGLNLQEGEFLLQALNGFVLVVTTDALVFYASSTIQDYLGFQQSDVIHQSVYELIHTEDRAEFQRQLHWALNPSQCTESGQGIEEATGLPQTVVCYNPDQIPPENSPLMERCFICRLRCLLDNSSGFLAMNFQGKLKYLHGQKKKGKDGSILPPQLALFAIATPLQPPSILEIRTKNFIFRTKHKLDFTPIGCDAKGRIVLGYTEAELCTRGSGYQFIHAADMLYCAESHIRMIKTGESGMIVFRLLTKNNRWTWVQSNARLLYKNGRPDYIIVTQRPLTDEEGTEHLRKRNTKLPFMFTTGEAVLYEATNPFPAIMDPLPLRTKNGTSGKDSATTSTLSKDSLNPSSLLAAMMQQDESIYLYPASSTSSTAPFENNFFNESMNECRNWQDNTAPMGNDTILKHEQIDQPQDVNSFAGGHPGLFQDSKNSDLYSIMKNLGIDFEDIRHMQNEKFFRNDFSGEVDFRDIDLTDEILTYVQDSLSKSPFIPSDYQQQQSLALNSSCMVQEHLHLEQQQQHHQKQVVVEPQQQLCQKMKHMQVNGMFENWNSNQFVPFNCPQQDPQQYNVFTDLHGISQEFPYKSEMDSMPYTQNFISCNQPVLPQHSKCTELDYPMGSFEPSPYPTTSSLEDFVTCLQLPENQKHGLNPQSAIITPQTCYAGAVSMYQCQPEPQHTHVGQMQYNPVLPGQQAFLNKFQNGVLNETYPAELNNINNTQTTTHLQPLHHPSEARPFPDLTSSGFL

Assay [16] is described as follows: ATG_AP_2_CIS: Attagene CIS-FACTORIAL HepG2 Assay for human Activator Protein 2 (AP-2) (AID 2282932). To be noted: HepG2 AP-2 cis-reporter, Attagene transcription factor profiling; actives raise or lower the signal. The essentials: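 HepG2 cells transiently transfected with cis-element reporter units and exposed for 24 h. Reporter mRNA measured by RT-PCR, FAM labelling, HpaI digestion and capillary electrophoresis. Changes in either direction fitted relative to DMSO.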

Assay [17] in a line: ATG_BRE_CIS: Attagene CIS-FACTORIAL HepG2 Assay for human Bone Morphogenetic Protein (BMP) Response Element (BRE) (AID 2282933). The conditions noted are these: HepG2 BMP response element reporter, Attagene transcription factor profiling; actives raise or lower the signal. In outline:
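Endogenous transcription factor activity read in transiently transfected HepG2 cells after 24 h chemical exposure. Bidirectional curve fitting against DMSO; readout is reporter transcript level by RT-PCR with capillary electrophoresis of labelled products.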

The target in assay [18] is Retinoic acid receptor alpha (Homo sapiens) (UniProt P10276). In words: ATG_DR5_RAR_CIS: Attagene CIS-FACTORIAL HepG2 Assay for human Retinoic Acid Receptor Alpha (RARE), DR5 submotif (AID 2282934). The conditions noted are these: HepG2 Attagene cis-factorial RARE DR5 reporter, mRNA; actives raise or lower the signal. The essentials:
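HepG2 cells transiently transfected with multiplexed reporter units; DR5 cis-element drives reporter through endogenous transcription factors. After 24 h dosing, reporter mRNA quantified by RT-PCR, fluorescent labeling, HpaI digestion and capillary electrophoresis; bidirectional fitting versus DMSO.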

Assay [19] in a line: ATG_DR4_LXR_CIS: Attagene CIS-FACTORIAL HepG2 Assay for human Liver X Receptor (LXR), DR4 submotif (AID 2282929). The conditions noted are these: HepG2 Attagene DR4 cis-reporter, mRNA transcription; actives raise or lower the signal. In outline:
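Cells were transfected with multiple reporter transcription units, exposed to chemicals for 24 hours, then lysed for RNA. Reporter mRNA induction was measured by RT-PCR with capillary electrophoresis detection and fitted in both directions relative to DMSO.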

Assay [20] in a line: ATG_AP_1_CIS: Attagene CIS-FACTORIAL HepG2 Assay for human Activator Protein 1 (AP-1) (AID 2282931). To be noted: HepG2 Attagene cis-factorial AP-1 reporter mRNA; actives raise or lower the signal. In outline: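 Endogenous transcription-factor activity in human HepG2 liver cells is read through a cis-promoter reporter transcript, sampled 24 h after dosing. Detection uses RT-PCR with capillary electrophoresis; values come from bidirectional fitting relative to DMSO.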

Sequence of CCAAT/enhancer-binding protein beta (Homo sapiens) (P17676 whole entry, looked up): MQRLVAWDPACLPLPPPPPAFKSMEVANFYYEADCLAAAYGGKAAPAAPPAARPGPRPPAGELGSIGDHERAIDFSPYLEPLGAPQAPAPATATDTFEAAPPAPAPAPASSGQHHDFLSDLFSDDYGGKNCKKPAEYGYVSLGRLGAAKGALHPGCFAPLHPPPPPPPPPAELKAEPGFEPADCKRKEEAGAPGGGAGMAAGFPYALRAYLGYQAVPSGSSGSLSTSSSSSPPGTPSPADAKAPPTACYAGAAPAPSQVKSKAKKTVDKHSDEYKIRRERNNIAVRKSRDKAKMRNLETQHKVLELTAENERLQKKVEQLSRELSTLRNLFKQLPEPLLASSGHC
Sequence of Retinoic acid receptor alpha (Homo sapiens) (P10276 whole entry, looked up): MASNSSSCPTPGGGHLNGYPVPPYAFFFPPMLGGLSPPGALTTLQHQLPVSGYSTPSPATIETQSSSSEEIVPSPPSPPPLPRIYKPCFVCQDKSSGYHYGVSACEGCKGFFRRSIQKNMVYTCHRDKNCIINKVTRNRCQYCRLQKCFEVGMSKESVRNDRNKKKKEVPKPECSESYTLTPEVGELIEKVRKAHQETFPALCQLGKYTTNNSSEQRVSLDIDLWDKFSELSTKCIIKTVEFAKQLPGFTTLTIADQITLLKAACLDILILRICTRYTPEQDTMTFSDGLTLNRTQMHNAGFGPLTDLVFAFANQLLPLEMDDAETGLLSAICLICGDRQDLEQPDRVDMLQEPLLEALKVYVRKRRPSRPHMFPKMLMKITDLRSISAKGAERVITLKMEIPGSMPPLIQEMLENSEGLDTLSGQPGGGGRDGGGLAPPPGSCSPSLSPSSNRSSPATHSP

`Cn1c(-c2ccccc2)cc(-c2ccccc2)[n+]1C`: the outcome in assay [1], in assay [2], in [3], in assay [4], in assay [5] and in assay [6] was inactive. The result in [7], in assay [8], in [9], in assay [10], in assay [11] and in [12] was inactive. Besides, the outcome in assay [13], in assay [14], in [15], in assay [16], in assay [17] and in [18] was inactive.

On to `N#CN=C1SCCN1Cc1ccc(Cl)nc1`, for which the result in [1], in assay [2], in [3], in [4], in [5] and in assay [6] was inactive. Further, the compound was classed as inactive in assay [8], in assay [9], in assay [10], in assay [11], in assay [12] and in assay [13]. The compound was classed as inactive in assay [14], in assay [19], in assay [15], in assay [20], in assay [16] and in [17]. For the same compound, in assay [18], the outcome was inactive.

Take `COc1ccc(-c2ccccc2)cc1NNC(=O)OC(C)C`: the call in assay [1], in assay [2], in assay [3], in [4], in [5] and in assay [6] was inactive. The result in assay [8], in assay [9], in assay [10], in assay [11], in assay [12] and in assay [13] was inactive. In addition, the compound was called inactive in assay [16] and in assay [18]. Further, the concentration at half-maximal activity (AC50) (as a rule, the midpoint of the concentration-response curve, whichever way the signal moves) in [14] is 13.5 µM (active); in assay [20], 14.7 µM (active); in [17], 2.32 µM (active).

Consider `CCNC(=O)NC(=O)C(C#N)=NOC`, for which the outcome in [1], in assay [2], in assay [3], in assay [4], in assay [5] and in assay [6] was inactive. For the same compound, the call in [8], in assay [10], in [11], in assay [12], in [13] and in assay [14] was inactive. Further, the compound was classed as inactive in assay [15], in assay [20], in [16], in assay [17] and in [18].

In the case of `COC(=O)NS(=O)(=O)c1ccc(N)cc1`, the compound was classed as inactive in assay [1], in assay [2], in assay [3], in [4], in assay [5] and in assay [6]. The compound was called inactive in assay [8], in assay [9], in [10], in assay [11], in assay [12] and in [14]. The outcome in assay [15], in assay [20], in assay [16] and in [17] was inactive. Besides, in [13], the AC50 is 13.2 µM (active).

Consider `CC(C)NC(=O)N1CC(=O)N(c2cc(Cl)cc(Cl)c2)C1=O`, for which the compound was called inactive in assay [1], in assay [2], in assay [3], in assay [4], in assay [5] and in [6]. Moreover, the outcome in assay [8], in [9], in assay [10], in assay [11], in assay [12] and in assay [13] was inactive. Also, the result in [14], in assay [16] and in assay [17] was inactive. Moreover, the AC50 in assay [15] was 4.87 µM (active).

Turning to `CCC(C)n1c(=O)[nH]c(C)c(Br)c1=O` (stereo not given), the call in [1], in assay [2], in assay [3], in assay [4], in assay [5] and in assay [6] was inactive. The compound was called inactive in assay [8], in [9], in assay [10], in [11], in [12] and in assay [13]. Also, the call in assay [14], in [15], in assay [16] and in [17] was inactive.
